High-throughput results (PubChem)
In the library only some 1.2% were active in any assay of this set; here they are far more common.
PfHsp40 rescue – rescue of yeast from PfHsp40 toxicity, primary screen, S. cerevisiae, ATP luminescence. AID 504582, 2011. S. cerevisiae expressing PfHsp40, growth rescue. 340,000 tested, 0.68% active. growth rescue, % at 12.5 µM; in the data active = growth rescue above about 28%, passing the limit was not always enough;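 note: yeast W303a lacking pdr1 and pdr3 grown in galactose medium; growth measured after three days at 30 °C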
Yp Topo-I inh – Yersinia pestis topoisomerase I inhibitors, primary screen, biochemical, cleavage product accumulation, plate reader, single point. DNA topoisomerase I (Yersinia pestis CO92). Y. pestis Topo-I cleavage product accumulation. activity, % at 10 µM. 360,000 tested, 0.064% active. AID 504884, 2011; in the data active = activity above about 50%, passing the limit was not always enough
VHR inh abs – VHR1 phosphatase inhibitors, primary screen, biochemical, absorbance, uHTS; Dual specificity protein phosphatase 3 (Homo sapiens), P51452; recombinant VHR phosphatase, pNPP absorbance; inhibition, % at 13.3 µM; 290,000 tested, 0.52% active; in the data active = inhibition above about 50%
Target sequence (P51452 whole entry, looked up): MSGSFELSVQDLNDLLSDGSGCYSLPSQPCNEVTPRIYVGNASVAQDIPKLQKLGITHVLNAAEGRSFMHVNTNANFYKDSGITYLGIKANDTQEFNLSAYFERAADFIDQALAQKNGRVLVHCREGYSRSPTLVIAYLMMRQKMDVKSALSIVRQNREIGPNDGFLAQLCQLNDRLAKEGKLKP
TcdB inh – TcdB glycohydrolase inhibitors, primary screen, biochemical, single point, plate reader; Toxin B (Clostridioides difficile), P18177; TcdB glycohydrolase enzymatic assay; inhibition, % at 9.99 µM; 350,000 tested, 0.24% active; AID 652162, 2013; in the data active = inhibition above about 10%
Vc quorum ag – inducers of Vibrio cholerae quorum light production without autoinducers, primary screen, BH1578 luxS cqsA deficient, single point; 350,000 tested, 0.16% active; V. cholerae BH1578 lux reporter, luminescence, 6 h; activation, % at 18.7 µM; AID 588436, 2011; in the data active = activation mostly above about 9.7%, no sharp cut-off
BioA inh – M. tuberculosis BioA enzyme inhibitors, primary screen, biochemical, plate reader, single point, HTS; 7,8-diaminopelargonic acid synthase BioA (Mycobacterium tuberculosis); purified M. tuberculosis BioA enzyme; inhibition, % at 9.99 µM; 360,000 tested, 0.096% active; AID 602481, 2012; in the data active = inhibition above about 40%
An asterisk follows results filed as active; i = inactive; nt = no result shown.

SMILES | PfHsp40 rescue | Yp Topo-I inh | VHR inh abs | TcdB inh | Vc quorum ag | BioA inh
CCOc1ccc(C(C(=O)NC2CCCCC2)N(C(=O)c2ccccn2)c2cccnc2)cc1 (stereo not drawn) | -1 | 0 | 23 | 1 | 0 | nt
CCN(CC)CCCC(C)NC(=O)c1c(NC(=O)c2ccccc2)sc2c1CCCC2 (stereo not drawn) | 1 | -7 | 54* | 4 | -1 | 2
Cc1ccc(CSC2=Nc3ccccc3C3=NC(=O)CN23)cc1 | 0 | 157* | 14 | 1 | i | nt
CNC(=O)C[C@H]1CC[C@@H]2[C@H](COc3ccc(NS(=O)(=O)c4ccccc4C)cc3C(=O)N2C)O1 | nt | nt | nt | 12* | nt | -2
COc1ccc(NC(=S)N2Cc3ccccc3-n3nncc3C2)c(OC)c1 | nt | 4 | nt | 3 | 1 | 1
Oc1ccc(/C=N/Nc2nc(N3CCCCCC3)nc(N3CCCCCC3)n2)c(O)c1 | 0 | -25 | -11 | -2 | 0 | nt
COc1ccc(/C=N/Nc2cc(C)nc(-n3nc(C)cc3C)n2)cc1 | 272* | -2 | -8 | nt | 0 | nt
COc1ccccc1-c1sc2cc3c(cc2c1C#Cc1cncn1C)OCO3 | 246* | 35 | nt | 0 | 11 | -3
CCOC(=O)N1CCN(C(=O)C2CCN(C(=O)c3ccccc3C)CC2)CC1 | 703* | -5 | nt | 1 | -3 | -3
CC(=O)Nc1ccc(NC2=CC(=O)CC(C)(C)C2)cc1 | 0 | 4 | 10 | nt | 2 | -1
Nc1ccc(O)c(-c2nc3ccccc3s2)c1 | 1 | 7 | 34 | nt | 6 | -4
O=c1c(OC2OC(CO)C(O)C(O)C2O)c(-c2ccc(O)c(O)c2)oc2cc(O)cc(O)c12 (stereo not drawn) | 0 | 0 | -3 | 14* | -5 | 0
COc1ccc(/C=N/NC(=O)c2cccc(Br)c2)cc1CN1CCOCC1 | 1 | -8 | 25 | 0 | i | -2
CC(=O)Nc1ccc(O)cc1 | 0 | 0 | nt | 25* | -1 | 0
O=C(NC1CCCC1)c1ccc(S(=O)(=O)N2CCCC2)cc1 | -2 | -5 | 26 | nt | -2 | -1
Cc1noc(C)c1NC(=O)Nc1cccc2c1O[C@@H](CN(C)S(=O)(=O)c1cccs1)[C@H](C)CN([C@@H](C)CO)C2=O | nt | nt | nt | nt | nt | 1
CCOC(=O)C1=NN(c2ccccc2)C(=O)/C1=C\c1ccc(N(C)C)cc1 | 81* | -13 | 10 | nt | -6 | 1
O=[N+]([O-])c1ccc(NC(=S)NCc2ccncc2)cc1 | 1 | -10 | 36 | 1 | 1 | nt
COc1ccc(CC(=O)OCC(=O)c2ccc(OC)c(OC)c2)cc1 | 2 | 0 | nt | 1 | 1 | -1
CCOC(=O)Cc1cc(=O)n2[nH]c(C)c(-c3ccccc3OC)c2n1 | 0 | 4 | -10 | -2 | 4 | 0
CCOC(=O)C1CCCN(C2CC(=O)N(c3ccc(C)cc3)C2=O)C1 (stereo not drawn) | 1 | -6 | 16 | 0 | 3 | -2
CC1CCCC(C)N1C(=O)c1ccc(CS(=O)(=O)c2ccccc2)cc1 (stereo not drawn) | -1 | 1 | 53* | 1 | i | -1
C=CCn1c(COc2ccccc2)nnc1SCC(=O)N/N=C/c1ccc(C)cc1 | 0 | 21 | 14 | nt | 0 | 2
C[C@H]1O[C@H]1P(=O)(O)O | 0 | 12 | 1 | 0 | 29* | 0
Clc1ccccc1OCc1nc(-c2ccncc2)no1 | 2 | -3 | -4 | nt | 0 | 1
C[C@@H]1CN([C@@H](C)CO)C(=O)c2cccc(N(C)C)c2O[C@@H]1CN(C)Cc1ccc2c(c1)OCO2 | nt | nt | nt | -3 | nt | -2
CC(=O)c1c(N2CCN(c3ccccc3)CC2)nc(=S)n(-c2ccccc2)c1C | 0 | 19 | 3 | nt | nt | 2
